Data: PubChem BioAssay (NCATS)
Inconclusive results are not listed. Where a call stands in place of a potency, no number is given. The source made the active and inactive calls. The call rests on the fitted dose curve; in most records, active means well fitted inhibition curve with a large enough effect; inconclusive means small, poorly fitted or top-dose-only effect; inactive means no such curve, though single readings can be large or run the other way.

Legend:
[1] = tested on: Zika virus NS2B-NS3 protease (unlinked complex); experiment: Primary screen GU Rhodamine qHTS for Zika virus inhibitors: Unlinked NS2B-NS3 protease assay (AID 1347159); further: nearly all actives have a fitted effect of over 60% in size
How it was run: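 Compounds, tested up to 114 microM, were incubated for 15 minutes with 25 nM unlinked NS2B-NS3 protease at pH 8.0. Cleavage of 1.5 microM Rhodamine110 substrate was then followed by fluorescence for 15 minutes.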

[2] = tested on: Zika virus NS2B-NS3 protease (linked construct); experiment: Primary screen NINDS Rhodamine qHTS for Zika virus inhibitors (AID 1347160); further: nearly all actives have a fitted effect of over 55% in size
How it was run: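 Percent inhibition, normalized to uninhibited and enzyme-free controls, is fitted to a 4-parameter Hill equation. Fluorescence change comes from a 15-min cleavage of 1.5 microM bis-peptide Rhodamine110 substrate by 25 nM linked NS2B-NS3 at room temperature.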

Row | Compound | Potency [1] | Potency [2]
1 | CC(O)(C(=O)C1CC1(CO)COC1OC(CO)C(O)C(O)C1O)C1C(O)CC2C3CC=C4CC(O)CC(O)C4(C)C3C(O)CC21C (stereo unspecified) | inactive | inactive
2 | Cc1ccc(-c2c(C(=O)CCl)n(CCCO)c3ncnc(N)c23)cc1 | inactive | inactive
3 | COC1=CC(=O)C=C(C)C12Oc1c(Cl)c(OC)cc(OC)c1C2=O (stereo unspecified) | inactive | inactive
4 | C[C@@H](NC(=O)c1ccc(C#Cc2cccc(F)c2)cn1)C(C)(C)O | inactive | inactive
5 | CC(=O)O[C@@H]1[C@@H](OC(C)=O)[C@H](C)O[C@@H](O[C@H]2[C@@H]3C=CO[C@@H](O[C@@H]4O[C@H](CO)[C@@H](O)[C@H](O)[C@H]4O)[C@@H]3[C@@]3(CO)O[C@@H]23)[C@@H]1OC(=O)/C=C/c1ccccc1 | inactive | inactive
6 | CC(C)(F)CC(NC(c1ccc(-c2ccc(S(C)(=O)=O)cc2)cc1)C(F)(F)F)C(=O)NC1(C#N)CC1 (stereo unspecified) | inactive | inactive
7 | NS(=O)(=O)c1ccc(N2CCN(CC[C@@H]3OCCc4ccccc43)CC2)cc1 | inactive | inactive
8 | CN1CC2CN(c3ccc4oc5ccccc5c(=O)c4c3)CC2C1 (stereo unspecified) | inactive | inactive
9 | CC(C)c1ccc(NC(=O)Cn2cnc3c2c(=O)n(C)c(=O)n3C)cc1 | inactive | inactive
10 | C=C1C(OC2OC(CO)C(O)C(O)C2O)CC2C(C)(C)C(O)CCC2(C)C1CC/C(C)=C\COC(=O)CC(=O)O (stereo unspecified) | inactive | inactive
11 | O=C(C1CCCCC1)N(CCN1CCN(c2ccccc2O)CC1)c1ccccn1 | inactive | inactive
12 | CC(=O)O[C@@H]1CC[C@@]2(C)[C@H](CC[C@@H]3[C@@H]2C[C@H](OC(C)=O)[C@]2(C)[C@@H](C(C)=O)CC[C@@H]32)C1 | inactive | inactive
13 | CC(C)n1nc(C#Cc2ccccc2)c2c(N)ncnc21 | inactive | inactive
14 | O=C(Nc1ccc2[nH]nc(-c3ccncc3)c2c1)[C@@H]1CCN(CC(=O)N2CCN(c3ccc(-c4ncccn4)cc3)CC2)C1 | inactive | inactive
15 | CNc1nc(Nc2ccc(C(=O)N3CCOCC3)cc2OC)nc2[nH]cc(Cl)c12 | inactive | inactive
16 | O=C(COc1ccc(C(=O)c2ccccc2)cc1)NC1CCN(Cc2ccccc2)CC1 | inactive | inactive
17 | C=CC(=O)Nc1cccc(Nc2nc(Nc3ccc(NC4CN(CCF)C4)cc3OC)ncc2C(F)(F)F)c1 | inactive | inactive

Row | Compound | Potency [1] | Potency [2]
18 | CC(=O)OC1CC2(C)C(CCC(C)C23Cc2c(O)cc(CO)c(C=O)c2O3)C(C)(C)C1O (stereo unspecified) | inactive | inactive
19 | CN(C)[C@@H]1CCc2[nH]c3ccc(NC(=O)c4ccc(F)cc4)cc3c2C1 | inactive | inactive
20 | CNC(C)C(=O)NC(C(=O)N1CCCC1C(=O)Nc1snnc1-c1ccccc1)C1CCCCC1 (stereo unspecified) | inactive | inactive
21 | CNc1cc2[nH]c(=O)n(-c3ccc(NC(=O)NS(=O)(=O)c4ccc(Cl)s4)cc3)c(=O)c2cc1F | inactive | inactive
22 | C=C1C(=O)O[C@@H]2C3C(=C(C)[C@@H](O)[C@@H](OC(=O)/C(=C/C)COC(C)=O)[C@@H]12)C(=O)[C@H]1O[C@@]31C (stereo partly specified) | inactive | inactive
23 | CC(=O)C1=CCC2C3CC=C4CC(O)CC(O)C4(C)C3C(O)CC12C (stereo unspecified) | inactive | inactive
24 | Cc1ccc(S(=O)(=O)NCc2ccc(C(=O)NCCN(Cc3ccccc3)C(C)C)cc2)cc1 | inactive | inactive
25 | Cn1cc(-c2cnn3c(N)c(Br)c([C@@H]4CCCNC4)nc23)cn1 | inactive | inactive
26 | C=C(C(=O)OC)[C@@H]1CC=C2C=CC(=O)[C@H](C)[C@@]2(C)C1 | inactive | inactive
27 | CCN(CC)C(=O)C(c1ccccc1)N1CCN(c2ccc(NC(=O)c3ccccc3-c3cccnc3)cc2F)CC1 (stereo unspecified) | inactive | inactive
28 | O=C(Nc1ccc(CN2CCOCC2)cc1)c1ccc(-c2cccc(Cl)c2)o1 | inactive | inactive
29 | COc1cc(CN(CCN)C(=O)c2cccs2)ccc1OCc1ccccc1 | inactive | inactive
30 | Cn1c(=O)c(F)c(Nc2ccc(I)cc2F)c2c(=O)n(CC(O)CO)cnc21 (stereo unspecified) | inactive | inactive
31 | C=CC(=O)N1CCCC(n2nc(-c3ccc(Oc4ccccc4)cc3)c3c(N)ncnc32)C1 (stereo unspecified) | inactive | inactive
32 | Cc1cc(C)nc(SCC(=O)Nc2ncc(Cc3cccc4ccccc34)s2)n1 | inactive | inactive
33 | O=C([C@@H](Cc1cccc(C(F)(F)F)c1)NS(=O)(=O)c1cc(F)c2c(c1)CCNC2)N1CCCC1 | inactive | inactive
